# In PubChem BioAssay (NCATS):
# Records with an inconclusive call do not appear. Active and inactive are the calls of the source. Unless noted, the call rests on the fitted dose curve.
# Columns and labels:
# [1] = qHTS for Inhibitors of the Functional Ribonucleoprotein Complex (vRNP) of Lymphocytic Choriomeningitis Arenaviruses (LCMV): Viability assay - alamar blue signal for LCMV Primary Screen (AID 1347085; calls by dose curve; tested in HEK293 reporter line; further: nearly all actives have a fitted effect of over 80% in size; further: potency means the concentration at half of the fitted maximal effect); details: alamar blue viability counter-screen, LCMV vRNP screen cells; series mostly up to 57.5 µM
# [2] = Cytotoxicity counterscreen for inhibitors of SARS-CoV-2 cell entry (AID 1645845); details: cell viability (SARS-CoV-2 entry assay cells); series mostly up to 57.1 µM; further: nearly all actives have a fitted effect of over 50% in size
# Procedure, shortened: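 ATP-content luminescence (ATPLite 1step, 15 min RT) read after 48 h compound exposure of Expi293F cells stably expressing human ACE2; normalized to cells-only wells and media-only wells.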
# [3] = Primary qHTS to identify inhibitors of SARS-CoV-2 cell entry (AID 1645846); details: SARS-CoV-2 pseudovirus cell entry assay, luminescence; activity change, negative = inhibition: at 57.1 µM (top of the series) unless noted; series mostly up to 57.1 µM; further: nearly all actives have a fitted effect of over 45% in size; further: potency means the concentration at half of the fitted maximal effect
# Procedure, shortened: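 Inhibition of spike-mediated entry was scored in human ACE2-transfected Expi293F cells. Particles were MLV-pseudotyped with Wuhan-Hu-1 S carrying a 19-aa C-terminal deletion; signal was luciferase after two days, scaled between spike PP and fusion-protein-free PP.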
# [4] = High Content Imaging Cell-Based qHTS for Inhibitors of the mTORC1 Signaling Pathway in MEF (Tsc2-/-, p53-/-) Cells (AID 2666; active means well fitted curve in the direction sought with a large enough effect; an effect the other way counts as inactive or inconclusive;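 further: percent of cells scored positive for phospho-rpS6 Ser235/236 immunostaining by imaging; potency means the concentration at half of the fitted maximal effect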); details: series mostly up to 38.3 µM
# Procedure, shortened: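 Tsc2-/-, p53-/- MEFs (empty-vector stable) grown in DMEM + 10% FBS were exposed to compounds for 24 hrs at 37 degree Celsius, fixed, and stained with Alexa-488 anti-phospho-rpS6 Ser235/236 plus Hoechst. Imaging gave the percentage of positive cells per well.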
# [5] = High Content Imaging Cell-Based qHTS for Inhibitors of the mTORC1 Signaling Pathway in MEF Cells (AID 2667; active means well fitted curve in the direction sought with a large enough effect; an effect the other way counts as inactive or inconclusive; further: potency means the concentration at half of the fitted maximal effect); details: series mostly up to 38.3 µM
# Procedure, shortened: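 Tsc2-/-, p53-/- MEFs stably re-expressing WT Tsc2, grown in DMEM + 10% FBS, were treated with compounds for 24 hrs at 37 degree Celsius, fixed, and stained with Alexa-488 phospho-rpS6 Ser235/236 antibody plus Hoechst; results given as % positive cells.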
# [6] = Validation screen for inhibitors of Lassa infection (AID 463096); details: Lassa virus infection, cell-based; series mostly up to 46.1 µM; further: potency means the concentration at half of the fitted maximal effect
# [7] = biological target: M-phase phosphoprotein 8 (Homo sapiens) (UniProt Q99549); assay: qHTS Validation Assay for Inhibitors for MPP8 Chromodomain Interactions with Methylated Histone Tails (AID 488949; active means well fitted curve in the direction sought with a large enough effect; an effect the other way counts as inactive or inconclusive;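 further: 50 nM MPP8 with 50 nM peptide preformed then compounds added for 30 min; AlphaScreen signal from MPP8 chromodomain bound to biotinylated H3K9me3 peptide; top concentration of the series differs between compounds; on the % scale 0 is the no-effect control and ±100 the full control effect; nearly all actives have a fitted effect of over 55% in size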); details: AlphaScreen MPP8 binding to H3K9me3 peptide; series mostly up to 114 µM
# Procedure, shortened: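 50 nM MPP8 + 50 nM b-H3K9me3 peptide, PBS pH 7.4/0.01% Tween-20, 30 min RT; + cpd 30 min RT; + AlphaScreen donor/Ni-chelate acceptor beads 10 ug/mL final, 30 min dark; luminescence read.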
# [8] = Inducers of the Endoplasmic Reticulum Stress Response (ERSR) in human glioma: Validation (AID 504836; active means well fitted curve in the direction sought with a large enough effect; an effect the other way counts as inactive or inconclusive; further: 0% is about no effect); details: human glioma cells, ER stress response reporter; series mostly up to 38.3 µM
# Procedure, shortened: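 ERSR induction read as luciferase luminescence (Bright-Glo, 10 min at room temperature) in stably transfected human U87-MG glioma cells exposed to compounds for 16 h, using GRP78 as sensor.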
# [9] = biological target: Glutaminase kidney isoform, mitochondrial (Homo sapiens) (UniProt O94925); assay: qHTS for Inhibitors of Glutaminase (GLS): LOPAC Validation (AID 624146; active means well fitted curve in the direction sought with a large enough effect; an effect the other way counts as inactive or inconclusive;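 further: glutamate product detected by oxidase and peroxidase coupled Amplex red fluorescence gain; on the % scale 0 is the no-effect control and ±100 the full control effect; nearly all actives have a fitted effect of over 60% in size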); details: glutaminase enzyme activity inhibition; series mostly up to 46.1 µM
# Procedure, shortened: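 Human kidney-isoform GLS in 45 mM KH2PO4 pH 8.2, 0.02% Tween-20, with compound, started with 1mM L-Glutamine (added stock). Glutamate oxidase/HRP/Amplex red coupled fluorescence read at start and after 30 min at RT.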
# [10] = biological target: Bile acid receptor (Homo sapiens) (UniProt Q96RI1); assay: qHTS assay for small molecule agonists of farnesoid X receptor signaling (AID 588527); details: HEK293T FXR-UAS-bla, beta-lactamase ratio, 16 h; activation: stronger effect = higher value;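 further: 0% = vehicle basal and 100% = reference agonist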
# Procedure, shortened: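 Agonist-mode beta-lactamase reporter in GeneBLAzer FXR-UAS-bla HEK293T cells, titration up to 92 uM, 16 h exposure at 37 C, CCF4 fluorescence. Response scaled to DMSO (0%) and 100 uM chenodeoxycholic acid (100%), then Hill-fitted for EC50 and efficacy.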
# [11] = biological target: Nucleoprotein (Lymphocytic choriomeningitis virus (strain Armstrong)) (UniProt P09992); assay: qHTS for Inhibitors of the Functional Ribonucleoprotein Complex (vRNP) of Lymphocytic Choriomeningitis Arenaviruses (LCMV): LCMV Primary Screen - GLuc reporter signal (AID 1347086); details: LCMV minigenome vRNP cell assay, Gaussia luciferase reporter; series mostly up to 57.5 µM; further: nearly all actives have a fitted effect of over 70% in size; further: potency means the concentration at half of the fitted maximal effect; on activity change, negative = inhibition: on the % scale 0 is the no-effect control and ±100 the full control effect
# [12] = qHTS profiling of the MIPE4 collection as inhibitors of Plasmodium falciparum (3D7) proliferation (AID 743344; call rule not given here;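 further: scaled between DMSO vehicle wells and 0.29 µM artemisinin as full inhibition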); details: P. falciparum 3D7 in erythrocytes, SYBR Green DNA fluorescence, 72 h; at 28.5 µM (top of the series) unless noted
# Procedure, shortened: (§1)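 Parasite DNA was quantified by SYBR Green I fluorescence (ex 485, em 535 nm) after overnight lysis in saponin/Triton buffer at room temperature. Cultures at 0.3% parasitemia and 2.5% hematocrit were first exposed to compound for 72 h at 37 C; signals were normalised to artemisinin (0.29 uM) and vehicle wells.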
# [13] = qHTS profiling of the MIPE4 collection as inhibitors of Plasmodium falciparum (DD2) proliferation (AID 743345; call rule not given here); details: P. falciparum Dd2 in erythrocytes, SYBR Green DNA, 72 h; at 28.5 µM (top of the series) unless noted
# Procedure, shortened: as §1
# [14] = Confirmatory qHTS for VERO E6 Cytotoxicity Assay: Counterscreen for SARS-CoV-2 CPE Assay (AID 1508605); details: cell viability luminescence; series mostly up to 20 µM; further: on the % scale 0 is the no-effect control and ±100 the full control effect; nearly all actives have a fitted effect of over 60% in size
# Sequence of Nucleoprotein (Lymphocytic choriomeningitis virus (strain Armstrong)) (P09992 whole entry, looked up): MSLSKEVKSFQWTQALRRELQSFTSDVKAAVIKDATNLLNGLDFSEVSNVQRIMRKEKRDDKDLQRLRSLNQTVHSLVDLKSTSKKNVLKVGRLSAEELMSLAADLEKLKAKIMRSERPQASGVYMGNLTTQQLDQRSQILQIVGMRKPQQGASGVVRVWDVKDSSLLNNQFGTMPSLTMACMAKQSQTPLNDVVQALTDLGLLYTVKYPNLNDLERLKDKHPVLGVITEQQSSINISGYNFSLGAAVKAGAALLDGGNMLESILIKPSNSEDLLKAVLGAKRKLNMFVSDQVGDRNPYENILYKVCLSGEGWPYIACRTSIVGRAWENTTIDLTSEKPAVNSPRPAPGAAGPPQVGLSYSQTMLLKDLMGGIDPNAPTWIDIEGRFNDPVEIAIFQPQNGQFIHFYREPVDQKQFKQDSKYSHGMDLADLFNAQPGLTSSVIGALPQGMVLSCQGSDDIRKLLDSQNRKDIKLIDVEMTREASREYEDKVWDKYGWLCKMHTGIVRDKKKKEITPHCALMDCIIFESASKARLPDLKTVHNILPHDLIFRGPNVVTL
# Sequence of M-phase phosphoprotein 8 (Homo sapiens) (Q99549 whole entry, looked up): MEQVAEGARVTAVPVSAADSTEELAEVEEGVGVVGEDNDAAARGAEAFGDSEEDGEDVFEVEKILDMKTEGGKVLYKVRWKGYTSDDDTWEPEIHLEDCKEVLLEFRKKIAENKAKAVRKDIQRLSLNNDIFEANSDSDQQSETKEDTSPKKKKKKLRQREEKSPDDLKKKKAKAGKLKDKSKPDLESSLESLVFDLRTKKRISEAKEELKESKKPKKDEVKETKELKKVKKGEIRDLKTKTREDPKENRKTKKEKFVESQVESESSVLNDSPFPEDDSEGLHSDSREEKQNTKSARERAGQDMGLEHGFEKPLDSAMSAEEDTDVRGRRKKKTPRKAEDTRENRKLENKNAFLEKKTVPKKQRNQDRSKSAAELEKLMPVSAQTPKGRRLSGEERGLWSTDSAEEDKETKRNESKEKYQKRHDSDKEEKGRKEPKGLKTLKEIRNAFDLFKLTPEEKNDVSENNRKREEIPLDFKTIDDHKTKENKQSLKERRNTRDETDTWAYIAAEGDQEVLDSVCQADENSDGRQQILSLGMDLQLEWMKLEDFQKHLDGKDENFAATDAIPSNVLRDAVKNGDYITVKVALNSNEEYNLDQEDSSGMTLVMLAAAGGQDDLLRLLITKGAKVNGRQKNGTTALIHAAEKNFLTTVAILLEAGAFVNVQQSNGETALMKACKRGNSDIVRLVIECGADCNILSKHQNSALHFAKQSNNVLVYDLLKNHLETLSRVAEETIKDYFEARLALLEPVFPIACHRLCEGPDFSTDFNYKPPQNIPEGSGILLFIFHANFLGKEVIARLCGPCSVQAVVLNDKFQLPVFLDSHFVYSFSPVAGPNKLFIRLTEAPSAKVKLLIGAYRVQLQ
# Sequence of Bile acid receptor (Homo sapiens) (Q96RI1 whole entry, looked up): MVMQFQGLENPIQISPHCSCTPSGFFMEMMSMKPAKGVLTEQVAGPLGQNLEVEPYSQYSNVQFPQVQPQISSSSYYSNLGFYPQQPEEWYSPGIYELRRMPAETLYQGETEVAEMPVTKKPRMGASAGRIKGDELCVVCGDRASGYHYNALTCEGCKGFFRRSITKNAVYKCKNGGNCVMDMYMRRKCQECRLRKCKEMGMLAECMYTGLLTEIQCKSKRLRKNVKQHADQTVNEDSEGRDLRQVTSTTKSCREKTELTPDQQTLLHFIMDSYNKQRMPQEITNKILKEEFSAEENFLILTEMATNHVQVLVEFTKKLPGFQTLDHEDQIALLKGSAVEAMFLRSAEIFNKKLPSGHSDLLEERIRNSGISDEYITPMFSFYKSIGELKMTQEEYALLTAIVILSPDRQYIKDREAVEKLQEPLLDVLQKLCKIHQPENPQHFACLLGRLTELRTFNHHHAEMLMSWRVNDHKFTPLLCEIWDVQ
# Sequence of Glutaminase kidney isoform, mitochondrial (Homo sapiens) (O94925 whole entry, looked up, canonical isoform): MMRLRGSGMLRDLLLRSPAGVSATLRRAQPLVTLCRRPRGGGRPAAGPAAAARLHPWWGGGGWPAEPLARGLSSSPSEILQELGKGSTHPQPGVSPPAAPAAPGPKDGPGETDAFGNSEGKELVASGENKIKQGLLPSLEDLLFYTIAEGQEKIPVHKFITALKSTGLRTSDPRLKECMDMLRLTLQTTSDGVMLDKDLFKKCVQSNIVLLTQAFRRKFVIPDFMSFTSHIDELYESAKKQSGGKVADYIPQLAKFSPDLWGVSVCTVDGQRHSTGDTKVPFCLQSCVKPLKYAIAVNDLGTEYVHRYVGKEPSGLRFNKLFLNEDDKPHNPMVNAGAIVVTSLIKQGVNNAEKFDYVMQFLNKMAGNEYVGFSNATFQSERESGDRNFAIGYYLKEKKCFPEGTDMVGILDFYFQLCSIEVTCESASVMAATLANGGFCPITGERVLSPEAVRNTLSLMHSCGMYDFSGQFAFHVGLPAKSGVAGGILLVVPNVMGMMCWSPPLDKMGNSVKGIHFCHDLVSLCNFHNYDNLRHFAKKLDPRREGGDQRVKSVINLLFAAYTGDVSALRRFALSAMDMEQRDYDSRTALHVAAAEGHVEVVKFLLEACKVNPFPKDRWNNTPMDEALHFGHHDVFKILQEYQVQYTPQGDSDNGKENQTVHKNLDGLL
structure (smiles),measurement,setting,value
O=C1OC[C@H](Cc2ccc3c(c2)OCO3)/C1=C\c1ccc2c(c1)OCO2,Potency,[1],inactive
CC1(C)CNc2cc(NC(=O)c3cccnc3NCc3ccncc3)ccc21,Potency,[1],34.3 µM (active)
same,Potency,[2],inactive
same,Potency,[3],inactive
CC12C(=O)OC(=O)C1(C)C1CCC2O1 (configuration not stated),Potency,[4],9.27 µM (active)
same,Potency,[5],4.65 µM (active)
same,Potency,[6],10 µM (active)
same,Potency,[7],inactive
same,outcome,[8],inactive
same,outcome,[9],inactive
same,Potency,[1],11.2 µM (active)
Cc1cccc(O)c1C,activation,[10],-0.773% (inactive)
same,Potency,[1],inactive
same,Potency,[11],inactive
C=C1C(=O)OC2CC3(C)OC3CCC(C)=CC(OC(C)=O)C12 (configuration not stated),Potency,[1],inactive
O=S(=O)(NCCNCC=Cc1ccc(Br)cc1)c1cccc2cnccc12,Potency,[1],inactive
same,Potency,[11],inactive
N#Cc1cc([N+](=O)[O-])c2sc(C(N)=O)[n+]([O-])c2c1,outcome,[8],inactive
same,Potency,[1],inactive
same,Potency,[11],inactive
CCC1(O)C(=O)OCc2c1cc1n(c2=O)Cc2cc3cc(O)ccc3nc2-1 (configuration not stated),Potency,[1],0.1 µM (active)
C[C@@]1(c2cc(-c3cncnc3)c(F)cc2F)CCSC(N)=N1,Potency,[1],13.7 µM (active)
same,Potency,[2],inactive
same,"activity change, negative = inhibition",[3],-2.33%
COc1cc2c(NC3CCN(C(C)C)CC3)nc(C3CCCCC3)nc2cc1OCCCN1CCCC1,Potency,[1],38.5 µM (active)
same,Potency,[3],8.91 µM (active)
CN(C)c1ccc2cc(C(=O)N[C@@H](CCCN=C(N)CCl)C(=O)NCc3ccccc3)ccc2c1,Potency,[1],34.3 µM (active)
same,Potency,[2],inactive
same,"activity change, negative = inhibition",[3],-26.4%
NS(=O)(=O)c1ccc(NC2=CC(=O)c3ccccc3C2=O)cc1,Potency,[1],38.5 µM (active)
same,Potency,[11],12.2 µM (active)
same,Potency,[2],inactive
same,Potency,[3],inactive
COC(=O)C12OCC34C(CC5C(C)=C(O)C(=O)CC5(C)C3C(O)C1O)OC(=O)C(OC(=O)C=C(C)C)C24 (configuration not stated),Potency,[11],inactive
COc1ccc2cc1Oc1ccc(cc1)C[C@H]1c3cc(c(OC)cc3CCN1C)Oc1c(OC)c(OC)cc3c1[C@H](C2)N(C)CC3,"parasite growth, % of DMSO control",[12],31.2%
same,"parasite growth remaining, % of DMSO control (lower = more inhibition)",[13],72.6%
same,Potency,[1],inactive
CC1(C)CC(=O)c2c(C(F)(F)F)nn(-c3ccc(C(N)=O)c(NC4CCC(OC(=O)CN)CC4)c3)c2C1 (configuration not stated),Potency,[1],0.769 µM (active)
same,Potency,[11],0.611 µM (active)
same,Potency,[14],inactive
same,"activity change, negative = inhibition",[3],-89%
CCOc1cc2c(c(F)c1OCC)C(=N)N(CC(=O)c1cc(N3CCOCC3)c(OC)c(C(C)(C)C)c1)C2,Potency,[1],24.3 µM (active)
same,Potency,[11],9.68 µM (active)
same,Potency,[3],35.5 µM (active)
C=CC(=O)N1CCC[C@@H](n2nc(-c3ccc(Oc4ccccc4)cc3)c3c(N)ncnc32)C1,Potency,[1],21.7 µM (active)
same,Potency,[2],inactive
same,Potency,[3],inactive
